RORg inh: qHTS for inhibitors of ROR gamma transcriptional activity | 5.4% of 310,000 active | AID 2551, 2010 | Drosophila S2 Gal4-RORgamma UAS-luciferase reporter, 20 h | Nuclear receptor ROR-gamma (Mus musculus), P51450 | Potency, µM (doses to about 53.6 µM), most hits filed as inhibitors; also: nearly all actives have a fitted effect of over 60% in size
Target sequence (P51450 whole entry, looked up, the tested form may be a part): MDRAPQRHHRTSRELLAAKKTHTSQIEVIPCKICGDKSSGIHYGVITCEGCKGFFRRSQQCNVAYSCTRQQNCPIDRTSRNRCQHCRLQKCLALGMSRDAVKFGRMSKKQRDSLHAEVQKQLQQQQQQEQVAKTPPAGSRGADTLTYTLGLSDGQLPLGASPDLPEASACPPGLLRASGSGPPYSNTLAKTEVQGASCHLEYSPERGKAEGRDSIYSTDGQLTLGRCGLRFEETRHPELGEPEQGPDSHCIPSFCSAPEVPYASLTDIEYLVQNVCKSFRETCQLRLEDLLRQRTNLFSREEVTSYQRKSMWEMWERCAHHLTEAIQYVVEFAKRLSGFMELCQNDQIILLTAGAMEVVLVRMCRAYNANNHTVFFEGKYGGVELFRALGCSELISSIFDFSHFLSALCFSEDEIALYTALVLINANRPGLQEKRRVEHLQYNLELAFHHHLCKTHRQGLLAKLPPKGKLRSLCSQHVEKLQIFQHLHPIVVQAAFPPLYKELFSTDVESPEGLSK
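Stably transfected Drosophila Schneider cells are the test system, with ROR gamma fused to Gal4 and luciferase under UAS control; luminescence is read after 20 hr of 700 uM copper sulfate induction at ambient temperature.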
ALOX12 inh: Primary qHTS assay for inhibitors of human arachidonate 12S-lipoxygenase (ALOX12): Round 2. purified 12hLO, xylenol orange hydroperoxide absorbance. Potency, µM (top dose mostly 108 µM), actives largely listed as inhibitors. 1.1% of 580,000 active. AID 1671190, 2021
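Hydroperoxide product was detected by ferrous iron/xylenol orange as the 573 to 405 nm absorbance ratio. Arachidonic acid at 40 uM (final) was turned over for 30 min at room temperature by 150 nM human 12hLO, pH 7.0 Hepes buffer, after 15 min compound preincubation.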
TDP1 cell CPT: qHTS for Inhibitors of human tyrosyl-DNA phosphodiesterase 1 (TDP1): qHTS in cells in presence of CPT | chicken DT40 Tdp1-/-;hTDP1 cells + 20 nM CPT, ATP luminescence, 48 h | Potency, µM (series often up to 46.2 µM), most hits filed as inhibitors | 12% of 420,000 active | AID 686979, 2013; also: nearly all actives have a fitted effect of over 55% in size
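Chicken DT40 Tdp1-/- cells stably complemented with human TDP1 were seeded at 400 cells/well in medium containing 20 nM camptothecin, exposed to pin-transferred compounds, and grown at 37 °C for at least 48 hr. Viability was read as ATP luminescence.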
VP16 counter: VP16 counterscreen qHTS for inhibitors of ROR gamma transcriptional activity | Drosophila S2 Gal4-VP16 UAS-luciferase, luminescence, 20 h | 3.5% of 310,000 active | Potency, µM (series often up to 53.6 µM), most hits filed as inhibitors | AID 2546, 2010;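 also: Gal4-VP16 expression switched on by copper sulfate through the metallothionein promoter; nearly all actives have a fitted effect of over 50% in size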
ELG1 repair inh: qHTS screen for small molecules that inhibit ELG1-dependent DNA repair in human embryonic kidney (HEK293T) cells expressing luciferase-tagged ELG1; HEK293T ELG1-luciferase reporter, luminescence, 16 h; DNA damage induced by 5-fluorouridine; Potency, µM (series often up to 46.1 µM), most hits filed as inhibitors; 2.3% of 330,000 active; also: nearly all actives have a fitted effect of over 55% in size
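Luminescence from the luciferase reporter, measured 30 min after ONE-Glo reagent at room temperature, was the read-out. Beforehand, 2,000 cells per well were exposed for 16 hr at 37 °C to 5-fluorouridine together with compound or vehicle.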
DT40 TDP1 no CPT: qHTS for Inhibitors of human tyrosyl-DNA phosphodiesterase 1 (TDP1): qHTS in cells in absence of CPT; DT40 Tdp1-/- hTDP1 cells, no CPT, ATP luminescence, 48 h; 15% of 420,000 active; AID 686978, 2013; Potency, µM (top dose mostly 46.2 µM), usual class: inhibitors; also: nearly all actives have a fitted effect of over 55% in size
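Growth of hTDP1-complemented DT40 Tdp1-knockout cells is measured by ATP luminescence after at least 48 hr compound exposure at 37 °C, with DMSO substituting for the 20 nM CPT used in the parallel screen.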
Numbers stand for hits; i = inactive; ? = inconclusive; nt = no result shown; [ ] = remark or other dose. An excerpt weighted towards active compounds, which were near 15% of everything screened. Calls follow the shape of the dose curve; as a rule, active = well fitted curve in the direction sought with a large enough effect; inconclusive = small, poorly fitted or top-dose-only effect, or another doubt; inactive = no such curve, though single readings can be large; an effect the other way counts as inactive or inconclusive.

SMILES | RORg inh | ALOX12 inh | TDP1 cell CPT | VP16 counter | ELG1 repair inh | DT40 TDP1 no CPT
O=C1CC2(CCN([S+](=O)([O-])c3cccc(C(F)(F)F)c3)CC2)Oc2ccccc2N1 | nt | i | nt | nt | nt | nt
COc1ccc(OC)c(CC(=O)N2CCc3cc(OC)c(OC)cc3C2)c1 | i | i | 0.13µM | i | i | ?
COc1ccc(-c2noc(Nc3cc(OC)c(OC)c(OC)c3)n2)cc1OC | nt | i | nt | nt | nt | nt
CCC(C)NC(=O)c1sc2nc(C)c(C(=O)Nc3ccc(C)cc3C)c(-c3ccc(Cl)cc3)c2c1N (centres undefined) | nt | i | 23µM | nt | nt | ?
CCN(CC)S(=O)(=O)c1cccc(-c2n[nH]c(=S)n2CC(C)C)c1 | 8.9µM | 32µM | i | i | i | ?
Cc1ccccc1NC(=O)C(C)N(C)Cc1ccc2ccccc2c1 (centres undefined) | nt | i | nt | nt | nt | nt
COc1cccc(C(C)(O)c2nc(-c3cc(F)cc(F)c3)cs2)c1 (centres undefined) | nt | i | ? | nt | nt | 23µM
CC(C)NS(=O)(=O)c1ccc(NC(=S)NC(=O)c2ccc(-c3ccccc3)cc2)cc1 | 7.1µM | ? | 11µM | ? | ? | 14µM
COc1ccc(Cc2nnc(Nc3ccc(C)cc3)o2)cc1OC | i | i | 8.2µM | i | ? | 6.5µM
COc1ccc(-c2noc([C@@H]3Cc4nc[nH]c4CN3Cc3ccc(NC(C)=O)cc3)n2)cc1 | nt | i | nt | nt | nt | nt
c1ccc(OCc2cc(CC3(NCc4cccc5c4OCO5)COC3)no2)cc1 | nt | i | nt | nt | nt | nt
Brc1cccc(Oc2ccc3nnnn3n2)c1 | nt | i | nt | nt | nt | nt
Cc1ccc(C)c(CS(=O)(=O)c2cn(CC(=O)N3CCCCC3)c3ccccc23)c1 | i | i | i | i | ? | i
Oc1ccccc1/C=N/NC(=S)NC1CC2C=CC1C2 (centres undefined) | 3.2µM | ? | 1.8µM | 5µM | ? | 1.6µM
COCCOC(=O)c1c(C)n(C)c2ccc(OC(=O)c3ccco3)cc12 | i | i | i | i | ? | i
CN(Cc1ccccc1)C(=O)COC(=O)C12CC3CC(CC(Br)(C3)C1)C2 | nt | i | 25.9µM | nt | i | ?
Cc1ccc(S(=O)(=O)NC(=O)NC2=NC(C)(C)N(c3ccc(Cl)c(Cl)c3)C(N)=N2)cc1 | nt | ? | 0.92µM | nt | nt | 1.03µM
CCOc1ccccc1CNC(=O)Cn1nc(C)c2c(C)n(-c3ccc(C)cc3)nc2c1=O | ? | nt | ? | ? | 2.91µM | ?
CS(=O)(=O)N1CCc2cc(C(=O)N3CCN(c4ccccc4F)CC3)ccc21 | i | ? | ? | i | i | ?
O=C(Nc1cccc(C(F)(F)F)c1)C1Cc2c(-c3ccco3)ccnc2O1 (centres undefined) | nt | ? | 16.4µM | nt | nt | ?
CCOCCn1c(=O)[nH]c2cc(C(=O)N(C)CCc3noc(C)n3)ccc21 | nt | i | nt | nt | nt | nt
Cc1ccn(CC(=O)NCCn2c(C)cnc2C2CC2)n1 | nt | i | nt | nt | nt | nt
CNS(=O)(=O)c1ccc(NCCc2ccc(S(N)(=O)=O)s2)c([N+](=O)[O-])c1 | nt | 18µM | nt | nt | nt | nt
Cc1nc(CNC(=O)CC2C(=O)NCCN2Cc2ccccn2)n[nH]1 (centres undefined) | nt | i | nt | nt | nt | nt
COc1cc(NC(=O)Cn2cccc2-c2nc(-c3ccc(F)cc3)no2)cc(OC)c1OC | nt | i | nt | nt | nt | nt
SMILES | RORg inh | ALOX12 inh | TDP1 cell CPT | VP16 counter | ELG1 repair inh | DT40 TDP1 no CPT
COc1ccc(N2CC3(C2)CN(c2ccccc2)C(=O)O3)cc1OC | nt | i | nt | nt | nt | nt
COc1cc(OC)cc(C(=O)NCCc2csc(-c3cccc(C)c3)n2)c1 | nt | i | 14.6µM | nt | nt | 16.4µM
O=C1CC(CC(=O)N2CC3CCCC2C3)(c2cccc(F)c2)C(=O)N1Cc1cccnc1 (centres undefined) | nt | i | ? | nt | nt | 18µM
COC(CNC(=O)c1cc(S(=O)(=O)N2CCc3ccccc32)ccc1F)OC | i | i | ? | i | i | i
CC(=O)NC(C)(c1ccccc1)c1nc(/C=C/c2ccccc2)cs1 (centres undefined) | nt | i | ? | nt | nt | 16µM
CCOc1ccc(N2C(=O)CC(SC(=NC)Nc3ccc4c(c3)OCO4)C2=O)cc1 (centres undefined) | i | i | i | i | 25.9µM | ?
COc1ccc(NC(=O)Nc2ccc(Br)c(C)c2)cc1 | i | i | i | i | ? | i
COc1cc(C(=O)Nc2ccc(Cl)c(-c3nc4ncccc4o3)c2)cc(OC)c1OC | nt | i | 20.6µM | nt | nt | 16.4µM
COc1cccc(NC(=O)c2cc3ccccc3o/c2=N\O)c1 | 8.91µM | i | 14.6µM | 20µM | ? | 13µM
CCOC(=O)N1CCN(C(=O)CS(=O)(=O)c2cn(Cc3cccc(F)c3)c3ccccc23)CC1 | i | i | i | i | ? | i
CCCSc1ncc(Cl)c(C(=O)Nc2ccccc2C)n1 | nt | i | nt | nt | nt | nt
Cc1ccc(O)c(C(=O)CC(=O)c2ccccc2Cl)c1 | 7.1µM | i | 2.3µM | 13µM | i | 4.6µM
Cc1ccccc1Nc1nn2c(=O)c3ccc(C(=O)NCc4cccs4)cc3nc2s1 | nt | i | 16µM | nt | nt | 13µM
CCC(CC)C(=O)Nc1c(C(=O)N2CCN(c3ccccc3F)CC2)oc2ccccc12 | nt | i | 14.6µM | nt | nt | 10.3µM
CC1=C(c2ccc(F)cc2)S(=O)(=O)NC1=NCc1ccccc1Cl | nt | ? | i | nt | nt | i
COc1ccc(N(C(=O)c2snc(C(N)=O)c2N)C(C(=O)NC2CCCC2)c2ccc3ncccc3c2)cc1 (centres undefined) | i | i | ? | i | i | i
O=C(N/N=C/c1ccc([N+](=O)[O-])o1)C1CC1 | 7.9µM | i | 7.3µM | i | ? | 23µM
CN(C)C(CNC(=O)c1cc(S(=O)(=O)N(C)c2ccccc2)ccc1Cl)c1cccs1 (centres undefined) | ? | i | 5.8µM | i | i | 6.51µM
COCc1c(C(=O)NCC2COc3ccccc3O2)oc2ccccc12 (centres undefined) | nt | i | ? | nt | i | i
O=C(c1cc(=O)[nH]c2ccccc12)N1CCN(Cc2ccccc2)CC1 | nt | i | nt | nt | nt | nt
COc1ccc(N2CCN(C(=O)CSc3nnc(-c4ccco4)n3C)CC2)cc1 | i | i | i | i | i | i
CCN(CC)CCCNC(=O)CCC(=O)Nc1ccc2nc(N3CCC(C)CC3)cc(C)c2c1 | i | ? | ? | i | ? | ?
CC1(C)CC(C)(c2ccc(O)cc2O)N(c2ccc3ccccc3c2)C(=S)N1 (centres undefined) | 7.9µM | 18µM | ? | ? | ? | ?
Cc1ccc(C2(CC(=O)N3CCCC3)CCOC(C(C)C)C2)cc1 (centres undefined) | i | i | ? | i | i | ?
COC(=O)c1cc(OC(=O)c2ccncc2)cc(C(=O)OC)c1 | nt | i | nt | nt | nt | nt
O=S(=O)(c1ccc(Br)cc1)N1CCn2cccc2C1c1ccc(Br)cc1 (centres undefined) | nt | i | ? | nt | nt | 16µM
CCc1cccc(NC(=O)c2oc3ccc4c(c3c2C)C(=O)CC(C)(C)O4)c1 | nt | i | ? | nt | nt | 21µM
C=C(C)Cn1c(N2CCN(CC(=O)OCC)CC2)nc2c1c(=O)[nH]c(=O)n2C | nt | i | nt | nt | nt | nt

Bioassay records (PubChem)
